Experimental data as given in PMC7155171, “Probing the Open Global Health Chemical Diversity Library for Multistage-Active Starting Points for Next-Generation Antimalarials” (ACS Infectious Diseases, 2020).
In all, about 68,000 compounds were measured (“% viability”: median about 1.1, lowest 2% from about 0.96 on). Only a selection was taken, and the lowest values are over-represented in it overall. The numbers are fractions of the control, whatever unit the source prints.

System: P. falciparum (NF54) stage V gametocytes
Set-up: Mature stage V gametocyte viability, MitoTracker Red CMXRos high-content imaging
Details: primary screen, n=2, fraction of DMSO control; 72 h, 2 µM; inhibitor

Row | SMILES | % viability
1 | O=C(CNC(=O)N1CCc2c([nH]c3ccc(Cl)cc23)C1)N1CCOCC1 [DDD01035668] | 1.056%
2 | CCc1c(C)nn2c(=O)cc(C3CCN(C(=O)C4CC4)C3)[nH]c12 (stereo not drawn) [DDD01057056] | 1.097%
3 | Clc1cccc(-c2cccc(N3CCC(NC4CCOCC4)CC3)c2)c1 [DDD01252000] | 1.106%
4 | CCc1cc(=O)n2nc(C3CCN(C(=O)c4ccccn4)CC3)cc2[nH]1 [DDD01057364] | 1.067%
5 | CSc1cccc(NC(=O)Nc2c(O)c3ccccc3oc2=O)c1 [DDD01037688] | 1.182%
6 | Cc1ccccc1CN(C)C(=O)CCC1=NC(=C2N=CN=N2)NO1 [DDD01062116] | 1.259%
7 | Cc1cccc(C2N3CCC4(CC3)c3[nH]c5ccccc5c3CCN24)n1 (stereo not drawn) [DDD01058402] | 1.009%
8 | CCc1cc(=O)n2nc(C3CCN(C(=O)c4ccncc4)CC3)cc2[nH]1 [DDD01057177] | 1.239%
9 | COc1cc2c(cc1-c1nc3c[nH]n(C(C)C(C)C)c-3n1)OCO2 (stereo not drawn) [DDD01255421] | 1.199%
10 | Fc1cccc(C2=NN=CC2=C2NC(CN3CCOCC3)=NO2)c1 [DDD01244908] | 1.1236%
11 | COc1cccc(C2=NN=CC2=C2NC(CN3CCCC3)=NO2)c1 [DDD01247208] | 1.119%
12 | CCCn1ncc(-c2nc3c[nH]n(CC)c-3n2)c1C [DDD01252709] | 1.088%
13 | COc1ccc(-c2c(C(C)C)nn3c(N)c(C#N)nnc23)cc1 [DDD01035184] | 0.9469%
14 | CCc1c(C)nn2c(=O)cc(C3CCN(C(=O)c4ccn(C)n4)C3)[nH]c12 (stereo not drawn) [DDD01056907] | 1.06%
15 | CC(=O)N1CCCN(C(=O)CCOc2ccc(C(C)C)cc2)CC1 [DDD01298039] | 0.9627%
16 | COc1ccc(F)cc1-c1nc2c(C3CC3)[nH]n(C)c-2n1 [DDD01250494] | 1.074%
17 | COCCC(=O)N1CCC(c2cc(=O)n(C)[nH]2)C1 (stereo not drawn) [DDD01060470] | 1.179%
18 | Cc1[nH]n(C2CCS(=O)(=O)C2)c(=O)c1Cc1cccc(Cl)c1 (stereo not drawn) [DDD01026994] | 1.159%
19 | Cn1nc(C2CC2)c(-c2ccc3c(c2)OCO3)c1N [DDD01074640] | 1.305%
20 | Cn1ccc(C(=O)N2CCCC(c3cc(=O)n(C)[nH]3)C2)n1 (stereo not drawn) [DDD01060541] | 0.9912%
21 | CCC(CO)N(Cc1cccnc1)C(=O)c1ccc(C(F)(F)F)nc1O (stereo not drawn) [DDD01253913] | 1.193%
22 | Cc1cc(=O)n(-c2ccc3nnc(C)n3n2)[nH]1 [DDD01038570] | 1.151%
23 | COCCC(=O)N1Cc2[nH]c3c(C)c(-c4cccs4)nn3c(=O)c2C1 [DDD01056578] | 1.121%
24 | COc1cc(OC)c(-c2nc3c(C4CC4)[nH]n(C)c-3n2)cc1OC [DDD01244474] | 0.9472%
25 | COCC(=O)Nc1[nH]nc2c1c(C)nn2Cc1cccc(OC)c1 [DDD01063147] | 1.204%
26 | CN(Cc1ccc(F)c(F)c1)C(=O)CCC1=NC(=C2N=CN=N2)NO1 [DDD01062114] | 1.185%
27 | CCc1cc(=O)n2nc(C3CCCN3C(=O)c3ccccn3)cc2[nH]1 (stereo not drawn) [DDD01057178] | 1.278%
28 | Cc1[nH]n(C2CCS(=O)(=O)C2)c(=O)c1CCc1ccccc1 (stereo not drawn) [DDD01026977] | 1.342%
29 | CCc1ccc(C(C)NC(=O)CCC2=NC(=C3N=CN=N3)NO2)cc1 (stereo not drawn) [DDD01068289] | 1.032%
